Screening data as filed in PubChem.
Beta cell apopt: blocks beta cell apoptosis; INS-1E cytokine-induced death, ATP luminescence, 48 h; percent of positive-control rescue, neutral wells zero; protection from apoptosis, % (no concentration beside the values); actives 0.8% (n = 300,000); AID 435005;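 active = Every replicate reaches about 75%, or at least half do and their mean reaches it too, limit read from the data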;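 note: 0% = cytokine-treated negative control wells and 100% = positive control rescue; higher means more ATP so stronger rescue from cytokine killing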
Gli-Sufu antag: antagonists of Gli-Sufu signaling; actives 0.74% (n = 340,000); AID 588413; inhibition, % at 5 µM; Sufu-KO-LIGHT fibroblasts, Gli luciferase reporter luminescence;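 active = inhibition above about 55%, limit read from the data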;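 note: 0% = DMSO-treated cells and 100% = wells with medium but no cells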
697 NFkB inh: lowers PMA/ionomycin-induced NF-kB signal in 697 B cells | actives 0.33% (n = 330,000) | inhibition, % at 4 µM | AID 435022 | 697 B-cell NF-kB luciferase reporter, 16 h; in the data active = inhibition above about 35%
Jurkat NFkB inh: inhibitors of the PMA/ionomycin-induced NF-kB reporter in Jurkat cells; PMA/ionomycin-induced NF-kB luciferase reporter, luminescence; AID 435003; actives 0.53% (n = 330,000); inhibition, % at 4 µM; in the data active = inhibition above about 50%
Gli antag conf: Gli-SUFU antagonism confirmation, single concentration; shares compounds with Gli-Sufu antag; Sufu-KO-LIGHT cells, Gli luciferase reporter, luminescence; inhibition, % at 5 µM; actives 40% (n = 2,500); AID 602428;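 active = mean inhibition at 5 µM reaching about 45%, limit read from the data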;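 note: plate controls were DMSO-treated cells for no effect and wells lacking cells for full effect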
Gli cytotox: counter-screen for Gli-SUFU antagonists: cytotoxicity; shares compounds with Gli-Sufu antag; actives 32% (n = 2,500); Sufu-KO-LIGHT cells cytotoxicity, ATP luminescence; cytotoxicity, % at 5 µM;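 active = mean cytotoxicity at 5 µM above about 25%, limit read from the data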;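 note: cells exposed to compound overnight for roughly 16 to 18 hours; plate controls were DMSO wells with cells for no effect and medium without cells for full effect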
Wnt3a counter: Wnt3a reporter inhibition counter-screen; Wnt-LIGHT cells, Wnt3a-driven luciferase reporter, luminescence; inhibition, % at 6.25 µM; shares compounds with Gli-Sufu antag; actives 20% (n = 2,500);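 active = mean inhibition above about 25%, limit read from the data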
An asterisk follows results filed as active. Most compounds without a hit are left out; they make up all but 1.8% or so of the library.

Screening Cc1ccccc1OCC(=O)NNC(=O)Cc1ccc(S(=O)(=O)N2CCOCC2)s1 returned Gli-Sufu antag 0, 697 NFkB inh 20 and Jurkat NFkB inh -5.
`COc1ccc(S(=O)(=O)N2CCC(C(=O)Nc3cccc(C(C)=O)c3)CC2)cc1` gave Beta cell apopt -2, Gli-Sufu antag -7, 697 NFkB inh 9 and Jurkat NFkB inh 3.
Cc1ccc(OCCOC(=O)c2cc(S(=O)(=O)N3CCCCC3)ccc2N2CCOCC2)cc1 was read as Beta cell apopt 67, Gli-Sufu antag 55*, 697 NFkB inh -29, Jurkat NFkB inh 10, Gli antag conf 65*, Gli cytotox 28* and Wnt3a counter 3.
O=[N+]([O-])c1ccc(S(=O)(=O)NN=Cc2ccc3c(c2)OCO3)cc1 was read as Gli-Sufu antag 3.
For CCn1c(COc2ccc3c(c2)OCO3)nnc1SCC(=O)c1ccccc1 the results were Beta cell apopt 4, Gli-Sufu antag 67*, 697 NFkB inh 4, Jurkat NFkB inh 4, Gli antag conf 10, Gli cytotox 7 and Wnt3a counter -32.
For CC(C)CNS(=O)(=O)c1ccc(CCC(=O)N2CCN(Cc3ccc4c(c3)OCO4)CC2)cc1 the results were Beta cell apopt 23, Gli-Sufu antag 26, 697 NFkB inh -87 and Jurkat NFkB inh 8.
Screening CC(=O)Nc1ccc(S(=O)(=O)NCC(=O)OCC(=O)NC23CC4CC(CC(C4)C2)C3)cc1 returned Beta cell apopt -16, Gli-Sufu antag -1, 697 NFkB inh -5 and Jurkat NFkB inh 8.
Screening CCNc1ccc(C(=O)OC(C(=O)NC(N)=O)C(C)C)cc1[N+](=O)[O-] (stereo not drawn) returned Beta cell apopt -1, Gli-Sufu antag 59*, 697 NFkB inh 1, Jurkat NFkB inh 7, Gli antag conf 22, Gli cytotox -8 and Wnt3a counter -6.
`Cn1nc(CC(=O)NC2CCCCCCCCCCC2)c2ccccc2c1=O` gave Beta cell apopt 17, Gli-Sufu antag 27, 697 NFkB inh -37 and Jurkat NFkB inh 5.
`CCOc1ccc(/C(O)=C/C(=O)C(=O)Nc2ccc(S(=O)(=O)NC(C)=O)cc2)cc1` gave Beta cell apopt -5, Gli-Sufu antag 84*, 697 NFkB inh -15, Jurkat NFkB inh -5, Gli antag conf 17, Gli cytotox 12 and Wnt3a counter -11.
Screening Cc1ccc(-c2c[n+](CC(=O)c3ccc(Br)cc3)c3n2CCCCC3)cc1 returned Beta cell apopt 57, Gli-Sufu antag 77*, 697 NFkB inh -29, Jurkat NFkB inh 8, Gli antag conf 78*, Gli cytotox 33* and Wnt3a counter -21.
CC(C)c1ccc(N2C(=O)C3C4C=CC(CC4)C3C2=O)cc1 (stereo not drawn) was read as Beta cell apopt -3, Gli-Sufu antag 4, 697 NFkB inh -41 and Jurkat NFkB inh 0.
For O=[N+]([O-])c1cc(/C=N/N/C(=N/c2ccccn2)c2ccccn2)ccc1O the results were Beta cell apopt -6, Gli-Sufu antag 79*, 697 NFkB inh -52, Jurkat NFkB inh -28, Gli antag conf 24, Gli cytotox 27* and Wnt3a counter -37.
CCN(CC)CCN(C(=O)c1ccc2c(c1)OCCO2)c1nc2cc3c(cc2s1)OCO3 was read as Beta cell apopt 0, Gli-Sufu antag 26, 697 NFkB inh -7 and Jurkat NFkB inh -13.
`COc1ccc(NCC(=O)n2c(C)c(C)c3ccccc32)cc1` gave Beta cell apopt 7, Gli-Sufu antag 7, 697 NFkB inh 8 and Jurkat NFkB inh 16.
S=c1[nH]nc(CSCc2ccccc2Cl)n1C1CCCCC1 was read as Gli-Sufu antag 52, Gli antag conf 30, Gli cytotox 20 and Wnt3a counter 0.
COc1ccc(NS(=O)(=O)c2ccc3c(c2)N(C(C)=O)CC(C)S3)c(OC)c1 (stereo not drawn) was read as Beta cell apopt 4, Gli-Sufu antag 54, 697 NFkB inh -26, Jurkat NFkB inh 15, Gli antag conf 16, Gli cytotox 7 and Wnt3a counter 9.
`O=C1CC[C@@]23CCCN2C(=O)CCCC3C1` (stereo partly drawn) gave Gli-Sufu antag 55*, 697 NFkB inh -11, Gli antag conf 18, Gli cytotox 13 and Wnt3a counter 9.
For O=C(Nc1cc(C(F)(F)F)cc(C(F)(F)F)c1)Nc1cnn(-c2ccc([N+](=O)[O-])cc2)c1C(F)(F)F the results were Beta cell apopt 116*, Gli-Sufu antag 55*, 697 NFkB inh -33, Jurkat NFkB inh 13, Gli antag conf 74*, Gli cytotox 13 and Wnt3a counter 24.
CC(=O)C1=C(O)CC(c2ccccc2)CC1=NCCc1c(C)[nH]c2ccc(C)cc12 (stereo not drawn) was read as Beta cell apopt 4, Gli-Sufu antag 6, 697 NFkB inh -11 and Jurkat NFkB inh -4.
For CCn1c(=NC(=O)c2ccc(S(=O)(=O)N3CCOCC3)cc2)sc2cccc(OC)c21 the results were Beta cell apopt 88*, Gli-Sufu antag 52, 697 NFkB inh -29, Jurkat NFkB inh 11, Gli antag conf 35, Gli cytotox 21 and Wnt3a counter -2.
COC(=O)c1cccc(COC(=O)c2cc3ccccc3oc2=O)c1 was read as Beta cell apopt -2, Gli-Sufu antag 29, 697 NFkB inh -21 and Jurkat NFkB inh -14.
Screening O=C(Nc1ccc(Cl)cc1)Nc1nnc(-c2ccncc2)s1 returned Beta cell apopt 99*, Gli-Sufu antag 74*, Gli antag conf 72*, Gli cytotox 25* and Wnt3a counter 70*.
CC(Nc1c([N+](=O)[O-])c(=O)oc2ccccc12)c1ccccc1 (stereo not drawn) was read as Beta cell apopt 4, Gli-Sufu antag -4, 697 NFkB inh -5 and Jurkat NFkB inh -9.
Screening CC1CCCCN1C(=O)Cn1cnc2cc([N+](=O)[O-])ccc2c1=O (stereo not drawn) returned Beta cell apopt -1, Gli-Sufu antag 55*, 697 NFkB inh 1, Jurkat NFkB inh 23, Gli antag conf 12, Gli cytotox -7 and Wnt3a counter -16.
`c1ccc(Nc2nc(NCC3CCCO3)c3ccccc3n2)cc1` (stereo not drawn) gave Beta cell apopt 31, Gli-Sufu antag 57*, 697 NFkB inh -48, Jurkat NFkB inh 13, Gli antag conf 45*, Gli cytotox 36* and Wnt3a counter 28*.
Screening Cc1cc(NC(=O)c2cc(-c3cccs3)on2)no1 returned Beta cell apopt 1, Gli-Sufu antag 9, 697 NFkB inh 35 and Jurkat NFkB inh -2.
`c1ccc(C2=NNC(=NC3CC3)SC2)cc1` gave Beta cell apopt 26, Gli-Sufu antag 28, 697 NFkB inh -53 and Jurkat NFkB inh -24.
